# From PubChem BioAssay AID504454 (NMMLSC, 2011)
# About 1,400 (0.41%) of roughly 340,000 compounds were called active. The list comes from a sample in which actives are over-represented; it also holds similar structures and randomly drawn compounds. A number with no mark means an inactive call.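 How the source made its calls: active means response above a set limit, near 3 SD of response in nonfluorescent compounds (cut at about 42% in these data); inactive means the rest.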
# Molecular target: Beta-2 adrenergic receptor (Homo sapiens) (UniProt P07550)
# Sequence (P07550 whole entry, looked up): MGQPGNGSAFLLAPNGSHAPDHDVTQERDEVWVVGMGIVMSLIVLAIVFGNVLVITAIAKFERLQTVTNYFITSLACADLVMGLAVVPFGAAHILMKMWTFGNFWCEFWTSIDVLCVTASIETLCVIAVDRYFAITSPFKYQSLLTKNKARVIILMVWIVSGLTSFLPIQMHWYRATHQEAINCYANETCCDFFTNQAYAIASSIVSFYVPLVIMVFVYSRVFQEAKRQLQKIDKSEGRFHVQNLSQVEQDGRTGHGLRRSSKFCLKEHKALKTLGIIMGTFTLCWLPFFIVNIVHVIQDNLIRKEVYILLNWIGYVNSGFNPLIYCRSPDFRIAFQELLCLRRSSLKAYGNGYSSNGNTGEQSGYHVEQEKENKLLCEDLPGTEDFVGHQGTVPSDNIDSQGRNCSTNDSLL
# Test: agonist-induced loss of surface beta2AR – cell-based, FAP fluorogen, flow cytometry, primary screen (AID 504454)
# Conditions: Am2.2-beta2AR cells, FAP receptor internalization, hits give high values, concentration not given here
row,Compound,response
1,CCOC(=O)[C@H]1[C@H]2COc3ccc(OC)cc3[C@@H]2N2C(=O)c3ccc(F)cc3NC(=O)[C@@]12C,-0.05%
2,O=C(O)CCCn1cc(NC(=O)COc2cccc(Cl)c2)cn1,15.6%
3,Cc1ccn2cc(-c3nonc3C)cc2c1,15.2%
4,COc1ccc(S(=O)(=O)N2CCCC(C(=O)Nc3ccc(NC(=O)c4ccccn4)cc3)C2)cc1 (stereo not given),46.4% (active)
5,CC(C)(C)NC(=O)CN(C(=O)c1ccc(Cl)nc1)c1cccc2ccccc12,1.65%
6,CC(=O)Nc1ccc(Nc2c([N+](=O)[O-])cc(S(C)(=O)=O)cc2[N+](=O)[O-])cc1,2.64%
7,C#CCOCCOCCOCCNc1nc(N2CCN(C(=O)[C@H](CCCCN)n3cc(CCC(=O)O)nn3)CC2)nc(N2CCN(C(=O)[C@H](CCCCN)n3cc(CC(C)O)nn3)CC2)n1 (stereo not given in full),0.88%
8,COc1ccc(OC)c(NC(=O)c2sc3nc(C)cc(C)c3c2N)c1,72.5% (active)
9,Cc1nc2ccccc2c(-c2ccccc2)c1C(=O)c1ccccc1,105% (active)
10,Cc1nc2ccccc2nc(C)c1=NOCc1ccc(Cl)cc1Cl,-2.95%
11,CC(=O)Nc1ccc(Nc2c3ccccc3nc3ccccc23)cc1,51.1% (active)
12,O=C(NCCCn1ccnc1)C1CCCN(S(=O)(=O)c2cc(Cl)ccc2Cl)C1 (stereo not given),105% (active)
13,COc1ccccc1NC(=O)Nc1nc(CC(=O)Nc2ccccc2F)cs1,1.09%
14,CSc1ccc(S(=O)(=O)NCC(=O)OCC(=O)NC2(C#N)CCCCC2)cc1[N+](=O)[O-],5.12%
15,CCCOc1ccc(C2c3c(oc4cc(C)c(C)cc4c3=O)C(=O)N2CCCN2CCOCC2)cc1 (stereo not given),-4.95%
16,COCCNC(=O)C1CCN(S(=O)(=O)c2ccc3c(c2)OCCO3)CC1,-3.08%
17,C/C(=N\N)c1c(-c2ccccc2)c2cc(Br)ccc2[nH]c1=O,-0.61%
18,O=C(Nc1ccc(N2CCOCC2)cc1)c1ccc(-c2ccccc2[N+](=O)[O-])o1,15.6%
19,O=C(c1ccccc1)c1ccc2nc(N3CCCCC3)c3nncn3c2c1,-11.4%
20,CN(CCCNC(=O)CN1C(=O)CC(C)(C)S(=O)(=O)c2ccccc21)C1CCCCC1,-2.22%
21,O=C(/C=C/c1ccc(Cl)cc1Cl)c1cccnc1,6.98%
22,COc1ccc(CCNC(=O)CCc2ccccc2O)cc1OC,0.69%
23,Cc1nn(-c2ccccn2)c2c1C(c1ccncc1)C1=C(CC(C)(C)CC1=O)N2 (stereo not given),-12.9%

row,Compound,response
1,CCN(CC)S(=O)(=O)c1ccc(N2CCCC2)c(NC(=O)c2ccc([N+](=O)[O-])o2)c1,5.38%
2,O=C(N/C(=C/c1ccc(Cl)cc1)C(=O)N1CCCCC1)c1ccco1,6.34%
3,O=C(/C=C/Sc1ncn[nH]1)c1ccc(Cl)cc1,78.1% (active)
4,Cc1nc2ccccc2c(C(=O)O)c1-c1ccccn1,5.02%
5,Cc1ccc2nc(-c3ccc(NC(=O)c4cccnc4)cc3)oc2c1,17.5%
6,O=C(COc1cccnc1[N+](=O)[O-])Nc1ccc(Cl)cc1F,-3.75%
7,Cc1nc(-c2ccc(Cl)cc2)sc1C1(C)CC(c2ccc(Br)cc2)=NO1 (stereo not given),-4.06%
8,CCCCN(CCCC)CCCNC(=O)CN1C(=O)COc2ccc(S(=O)(=O)N3CCC(C)CC3)cc21,7.21%
9,O=C(COC(=O)CCc1c[nH]c(=O)[nH]1)Nc1ccccc1Cl,-3.16%
10,COc1cc(OC)cc(C(=O)NNC(=O)CCOc2ccccc2OC)c1,4.38%
11,C#CCOCCOCCOCCNc1nc(N2CCN(C(=O)Cn3cc(CCO)nn3)CC2)nc(N2CCN(C(=O)Cn3cc(CCCN=C(N)N)nn3)CC2)n1,6.34%
12,COc1ccc(CCNC(=O)C2CCCN(S(=O)(=O)c3ccc(OC)cc3)C2)cc1 (stereo not given),-1.09%
13,CCCCCc1ccc(-c2ccc(C(=O)O)cc2)nc1,-1.17%
14,CC(C)OC(=O)c1ccc(COc2ccc3ccc(=O)oc3c2)o1,-3.14%
15,CC(=O)OCCOCn1cnn2c(=O)c(Br)c(C)nc12,-5.29%
16,C=CCNC(=O)COC(=O)c1ccccc1C(=O)N(C)C1CCCCC1,2.56%
17,O=C(Cn1nc(Cc2cccnc2)c2ccccc2c1=O)NCC1CCCO1 (stereo not given),-13.8%
18,CC(=O)c1ccc(NC(=O)c2ccc3c(Cl)c4c(nc3c2)CCCC4)cc1,60.5% (active)
19,Cc1ccc(NC(=O)CN(C)C(=O)Cn2nnc(-c3ccccc3)n2)cc1,-5.12%
20,O=C(Nc1ccc([N+](=O)[O-])cc1)C1CC12CCC2 (stereo not given),-2.03%
21,COc1ccc(C2CC(c3cccs3)Nc3nnnn32)cc1 (stereo not given),12.6%
22,CCn1c(SCC(=O)NNC(=O)c2ccc(OC)cc2)nnc1C(C)C,76.2% (active)
23,CCCC(=O)Nc1nnc(CC(=O)OCC)s1,8.2%

row,Compound,response
1,C/C(CC1CC(C)(C)OC1=O)=N/Nc1nc(-c2ccccc2)cs1 (stereo not given),4.49%
2,O=C(NCC1CC1)c1onc(CSc2ccccc2)c1C(=O)NCC1CC1,-4.02%
3,CN(C)S(=O)(=O)Oc1ccccc1C(=O)Nc1ccccc1Cl,1.66%
4,CCCn1c(N)c(C(=O)CSc2nnc3n2CCCCC3)c(=O)[nH]c1=O,-3.04%
5,COCCCn1c(SCc2cccc(OC)c2)nc2cc(OC)c(OC)cc2c1=N,7.49%
6,O=S(=O)(Nc1ccc2cn[nH]c2c1)c1ccccc1,4.15%
7,COc1cc(/C=C2\Oc3ccc(C#Cc4ccc(O)cc4)cc3C2=O)cc(OC)c1,-8.05%
8,COc1ccc2c(c1OC)C(=O)OC2Nc1nc(-c2ccccc2)cs1 (stereo not given),43.4% (active)
9,COc1cccc(Cn2cc(/C=N/NC(=O)c3cc(O)cc(O)c3)c3ccccc32)c1,3.63%
10,CC(C)NC(=O)COCc1cc(-c2ccc3c(c2)OCO3)on1,-5.4%
11,CCOC(=O)c1c(-c2ccccc2)oc2cc(Br)c(O)c(C=O)c12,56.8% (active)
12,COC(=O)c1[nH]c2ccccc2c1NC(=O)CN1CCCc2ccccc21,6.44%
13,C#CCOc1ccc(/C=C2/C(=O)ON=C2C)cc1OCC,-1.93%
14,CC(=O)Nc1ccc(N2C(=O)CC(Sc3nccc(C)n3)C2=O)cc1 (stereo not given),1.18%
15,Cc1n[nH]c(=O)c2c1nnn2Cc1ccc(F)cc1,2.64%
16,Cc1ccc(OCC(=O)Nc2ccc(-c3nc4ncccc4o3)cc2)cc1,117% (active)
17,CC(C)OC(=O)CN1C(=O)C(=O)c2ccccc21,7.48%
18,COC(=O)c1ccc(OCC(=O)NC(C)(C)C)cc1,6.76%
19,NC(N)=N/N=C/c1ccc(OCc2ccc(Cl)cc2Cl)cc1,59.6% (active)
20,CCN(CC)C(=O)CSc1nnc(CNc2ccc(F)cc2)n1Cc1ccco1,-1.42%
21,CN1CCN(C(CNS(=O)(=O)c2cccs2)c2cccnc2)CC1 (stereo not given),-2.41%
22,CCOC(=O)N/N=C/c1cn(Cc2ccccc2Cl)c2ccccc12,-0.12%
23,CCCN(CCC)S(=O)(=O)c1ccc(C(=O)NNC(=O)c2cc(OC)c(OC)c(OC)c2)cc1,4.58%

row,Compound,response
1,COc1ccc(C2c3[nH]c4ccccc4c3CCN2CCCn2cccn2)cc1C (stereo not given),-1.99%
2,Cc1ccc(Cl)cc1NC(=O)CN1CCN(S(=O)(=O)N2CCOCC2)CC1,81.7% (active)
3,CCN1CCC2(CC1)N=C(c1ccc(F)cc1)C(=S)N2C(=O)c1ccc(C)cc1,85.6% (active)
4,CS(=O)(=O)NCc1ccc(C(=O)NCc2ccccc2)cc1,-3.96%
5,CCCOCC(O)CC(CC)C(=O)NNC(=S)Nc1ccccc1 (stereo not given),2.14%
6,O=S(=O)(c1ccccc1)c1nc(Cc2ccccc2)oc1N1CCOCC1,6.12%
7,CCCOc1ccc(C(=O)C(CCC(CNCC)C(=O)c2ccc(OCCC)cc2)CNCC)cc1 (stereo not given),46.1% (active)
8,CC(=O)Nc1ccc(NC(=O)C2CCCN(S(=O)(=O)c3ccc(Cl)cc3)C2)cc1 (stereo not given),-2.61%
9,Cc1cc(C)c(S(=O)(=O)n2cc(C(C)C(N)C(=O)O)c3ccccc32)c(C)c1 (stereo not given),3.12%
10,CCCCCCSc1ccc(-c2nc3ccc(Cl)cn3c2NCc2ccccc2)cc1,-5.85%
11,Cc1ccc(CNC(=O)CCC(=O)N2CC(C)Sc3ccccc32)cc1 (stereo not given),-5.01%
12,CCc1ccccc1NC(=O)[C@@H]1CCC(=O)N1C1OC(=O)c2c1ccc(OC)c2OC (stereo not given in full),11.2%
13,COc1ccc(NC(=O)c2sc3nc(C)nc(N4CCN(c5ccccn5)CC4)c3c2C)c(OC)c1,16.2%
14,CC/S(CC1CC1(Cl)Cl)=N\S(=O)(=O)c1ccc(C)cc1 (stereo not given),-2.93%
15,COc1ccccc1/C=C/C(=O)NC(=S)N1CCOCC1,-6.28%
16,COc1cc(/C=C2/C(=O)ON=C2C)ccc1OCc1ccccc1F,88.8% (active)
17,N#Cc1cccc(NC(=O)COC(=O)c2ccccc2C(=O)c2ccc(Cl)c([N+](=O)[O-])c2)c1,46.3% (active)
18,COCCn1c(C)cc(C(=O)CSc2nnc(C3CC3)n2C2CC2)c1C,6.93%
19,CCCCNC(=S)NNC(=O)c1cc(C)on1,8.38%
20,CC1(C)C=Cc2c(ccc3c2OC[C@@H](c2ccc(O)cc2O)C3)O1,45% (active)
21,CCN(CC)c1ccc(C(=O)OCC(=O)c2ccco2)cc1,4.24%
